Tau fil binding = qHTS Assay for Tau Filament Binding; AID 596, 2007; Potency, µM (top dose mostly 57.1 µM), for inactives: top-dose activity change, negative = inhibition; actives 2% (n = 71,000); recombinant tau filaments, thioflavin S fluorescence, 15 h; filaments grown with octadecylsulfate alongside compound; Microtubule-associated protein tau (Homo sapiens), P10636;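 note: % is set by controls: 0 for no effect and ±100 for the full control effect; actives lower thioflavin S fluorescence by blocking filaments or displacing dye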
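Quantitative HTS: thioflavine S signal from ODS-induced tau filaments, excited at 450 nm, emission 510 nm. Conditions: 1 uM tau, 30 uM ODS, 15 h at 37 C, pH 7.4.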
TSHR ag = qHTS Assay for Agonists of the Thyroid Stimulating Hormone Receptor | HEK293-CNG-TSHR cells (CNG channel as cAMP sensor), membrane potential dye, cAMP | Thyrotropin receptor (Homo sapiens), P16473 | actives 0.48% (n = 73,000) | Potency, µM (highest dose often 57.1 µM), for the others: at the top dose activation, usual class: activators; active = well fitted activation curve with a large enough effect in the main read-out, with a control signal flat, not every such curve was filed as active; inconclusive = small, poorly fitted or top-dose-only effect, or a change in a side signal; inactive = no such curve, though single readings can be large or run the other way; % of control where 0% means no effect;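 note: the control signal comes from parental cells without the receptor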
Target sequence (P16473 whole entry, looked up): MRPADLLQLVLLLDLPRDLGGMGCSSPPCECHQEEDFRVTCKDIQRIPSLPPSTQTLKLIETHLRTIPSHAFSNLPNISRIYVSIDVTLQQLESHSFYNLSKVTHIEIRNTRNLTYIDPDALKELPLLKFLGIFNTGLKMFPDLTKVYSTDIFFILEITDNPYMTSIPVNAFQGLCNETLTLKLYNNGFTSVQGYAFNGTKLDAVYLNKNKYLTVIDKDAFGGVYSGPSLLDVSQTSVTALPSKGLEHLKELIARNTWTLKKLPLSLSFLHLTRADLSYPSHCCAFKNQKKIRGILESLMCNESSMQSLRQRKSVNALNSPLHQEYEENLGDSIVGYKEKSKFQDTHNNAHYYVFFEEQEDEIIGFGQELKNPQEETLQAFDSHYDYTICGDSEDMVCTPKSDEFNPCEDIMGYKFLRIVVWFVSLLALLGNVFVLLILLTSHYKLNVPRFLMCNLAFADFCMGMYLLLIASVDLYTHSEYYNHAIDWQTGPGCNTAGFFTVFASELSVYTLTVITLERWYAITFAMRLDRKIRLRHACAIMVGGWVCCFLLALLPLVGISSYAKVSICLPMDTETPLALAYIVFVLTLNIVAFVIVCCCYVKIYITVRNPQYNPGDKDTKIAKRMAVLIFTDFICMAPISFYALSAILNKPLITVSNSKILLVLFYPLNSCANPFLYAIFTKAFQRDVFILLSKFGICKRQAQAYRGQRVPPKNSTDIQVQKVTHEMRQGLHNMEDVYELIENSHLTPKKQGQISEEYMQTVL
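HEK 293 cells stably expressing TSHR and a modified CNG channel, with CNG-only parental cells as counterscreen, were preloaded 60 min at room temperature with membrane potential dye containing 100 uM RO 20-1724. Compound exposure was 30 min, and depolarization was read as fluorescence at 590 nm.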
HEK293 cAMP cs = qHTS Assay for Agonists of the Thyroid Stimulating Hormone Receptor: Activators of Intracellular cAMP Concentrations in Parental HEK 293 | actives 2.5% (n = 73,000) | parental HEK293 CNG cAMP sensor, membrane potential fluorescence | AID 938, 2007 | Potency, µM (highest dose often 57.1 µM), for inactives: top-dose activation, hits mostly activators; note: % of control where 0% means no effect; nearly all actives have a fitted effect of over 55% in size
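Parental HEK 293 cells stably expressing a modified CNG channel (no TSHR) report cAMP rise as membrane depolarization. Membrane potential dye with 100 uM RO 20-1724 was loaded for 60 min at room temperature, then compound added for 30 min; fluorescence read at 590 nm.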
Hsp90 Hop PPI = qHTS Assay for Disrupters of an Hsp90 Co-Chaperone Interaction; Hsp90 C-terminal peptide / TPR2A (Hop) interaction, human; Potency, µM (series often up to 57 µM), for inactives: top-dose activity change, negative = inhibition; actives 0.44% (n = 71,000); AlphaScreen TPR2A-His6 binding biotin-Hsp90 C-terminal peptide; active = well fitted curve in either direction with a large enough effect; inconclusive = small, poorly fitted or top-dose-only effect, or another doubt; note: % is set by controls: 0 for no effect and ±100 for the full control effect
DNA Pol III inh = qHTS Assay for Inhibitors of DNA Polymerase III Holoenzyme System; Potency, µM (top dose mostly 57.1 µM), inactives show at the top dose activity change, negative = inhibition; reconstituted DNA polymerase III holoenzyme replication, biochemical; actives 0.25% (n = 71,000); AID 603, 2007; note: % is set by controls: 0 for no effect and ±100 for the full control effect
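Reconstituted *E. coli* holoenzyme (0.35 nM Pol III, 1 nM beta, 154 nM SSB, 2 nM primase) was preincubated with compound for 15 min at RT. Synthesis on 1.4 nM ssM13Gori ran 35 min, then was stopped with PicoGreen/EDTA and read as dsDNA fluorescence.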
Active calls of the source: *; u = inconclusive; x = not tested or not shown; ! = not active in a repeat; [ ] = remark or other dose. Hits are enriched below; roughly 5.1% of the tested compounds scored in any of these assays. Unless noted, calls come from the whole dose curve; as a rule, active = well fitted curve in the direction sought with a large enough effect; inconclusive = small, poorly fitted or top-dose-only effect, or another doubt; inactive = no such curve, though single readings can be large; an effect the other way counts as inactive or inconclusive. Potency is the fitted concentration of half-maximal effect.

SMILES | Tau fil binding | TSHR ag | HEK293 cAMP cs | Hsp90 Hop PPI | DNA Pol III inh
CCc1ccc2oc(-c3cc(N)ccc3Cl)nc2c1 | 7.1% | -19.0% | -13.6% | 3.4% | -3.0%
CCc1c2c(nc3ccc(OC)cc13)OC(C)C2 (stereo not drawn) | 9.3% | 7.0% | 7.7% | -6.8% | -2.9%
CCn1c(SCC(=O)N2CCN(c3ccccc3)CC2)nc2c(c1=O)SC(C)C2 (stereo not drawn) | 24.2% | u | 25.1µM* | -4.7% | -3.9%
COc1ccc(-c2cc(C(=O)N/N=C\c3cc(OC)c(OC)c(OC)c3)[nH]n2)cc1 | x | 0.4% | -13.4% | x | x
CCCn1c(SCC(=O)Nc2ccccc2C(=O)OC)nc2c1c(=O)n(C)c(=O)n2C | -6.8% | u | u | 0.8% | -2.3%
CC(C)(C)CC(C)(C)c1cc(O)c(O)c(CN2CCCCC2)c1 | u | 4.6%[11.4 µM] | 2.3%[11.4 µM] | -7.3%[11 µM] | -11.2%[11.4 µM]
COCCOC(=O)C1=C(C)NC(C)=C(C(=O)OC(C)C)[C@@H]1c1cccc([N+](=O)[O-])c1 | 31.6µM*! | 4.9% | -17.7% | -12.5% | -2.1%
O=C(Nc1ccc2nc(-c3ccco3)[nH]c2c1)c1cccs1 | 20µM* | 12.4% | 6.6% | -19.5% | -3.7%
CN(CC(=O)O)CC(=O)O | 5.2%[11.4 µM] | 0.8%[11.4 µM] | -2.2%[11.4 µM] | -1.9%[11 µM] | -8.2%[11.4 µM]
COc1ccc(C(=O)N2c3ccc(F)cc3CCC2C)cc1OC (stereo not drawn) | -3.4% | -58.0% | 15.6% | -1.0% | -4.8%
CN(C)/N=N\c1nc[nH]c1C(N)=O | 0.4%[25.6 µM] | u | u | -4.3%[26 µM] | -6.8%[25.6 µM]
CCC(C)(C(=O)NC1CCCC1)N(Cc1cccs1)C(=O)Cc1cccs1 (stereo not drawn) | 9.9% | u | 2.51µM* | -9.9% | -10.3%
CCC(C)(C(=O)NC1CCCC1)N(Cc1ccco1)C(=O)c1ccc2c(c1)OCO2 (stereo not drawn) | -8.0% | u | 2.51µM* | -0.2% | -3.6%
O=C(NCc1cccs1)c1cccnc1C(=O)O | 14.5% | -1.3% | 4.4% | -21.0% | 5.4%
CC(C)(C)c1ccccc1NC(=O)c1cccnc1 | -4.8% | 0.5% | 3.3% | -2.1% | 31.6µM*
CN(C)CN1CSC(=S)N(CN(C)C)C1 | -10.1%[11.4 µM] | -4.5%[11.4 µM] | 2.1%[11.4 µM] | -2.0%[11 µM] | -0.6%[11.4 µM]
O=[N+]([O-])c1cccc2c(Br)[nH]nc12 | 39.8µM*! | -8.0% | 3.0% | -2.5% | -7.9%
CCC/C=C(\CCC)C(NC(=O)c1ccc(-c2ccccc2)cc1)c1ccc(C(=O)OC)cc1 (stereo not drawn) | 18.8% | 5.8% | 25.7% | 1.4% | -7.9%
COc1ccc2[nH]cc(CCNc3ncncc3-c3ccc(C(=O)N(C)C)cc3)c2c1 | -5.9% | 3.0% | 6.3% | -3.4% | -2.5%
O=C1CCCC2=C1C(c1cccc(Br)c1)n1nc(-c3ccco3)nc1N2 (stereo not drawn) | 59.5% | -6.7% | -8.0% | -5.6% | -1.4%
c1ccc2c(c1)CCC[C@@H]2C1=NCCN1 | 9.7%[25.6 µM] | -4.0%[25.6 µM] | 12.0%[25.6 µM] | -2.5%[26 µM] | 1.9%[25.6 µM]
CC(C)(Oc1ccc(Cl)cc1)C(=O)NCCCn1ccnc1 | 10.0% | 1.1% | 11.0% | -1.5% | u
CCN(CC)C[C@@H](O)c1ccc2ccc3ccccc3c2c1 | 10.0%[11.4 µM] | 7.7%[11.4 µM] | 10.2%[11.4 µM] | -1.4%[11 µM] | -9.9%[11.4 µM]
COC(=O)[C@@]1(Cc2ccc(F)cc2)[C@H]2c3cc(C(=O)N(C)C)n(CC4CC4)c3C[C@H]2CN1C(=O)c1ccccc1 | 8.7% | u | 6.31µM* | -6.3% | -5.1%
CCCn1c(SCC(=O)Nc2ccccc2N2CCCCC2)nc2c1c(=O)n(C)c(=O)n2C | 40.8% | u | 1µM* | -5.6% | -5.6%
SMILES | Tau fil binding | TSHR ag | HEK293 cAMP cs | Hsp90 Hop PPI | DNA Pol III inh
CCC1CO1 (stereo not drawn) | 8.7% | -3.1% | 5.3% | -3.2% | -0.1%
CC[C@H](NC(=O)c1c(C)c(-c2ccccc2)nc2ccccc12)c1ccccc1 | -15.3% | u | 15.8µM* | -3.3% | -0.9%
CCOC(=O)C(C)Sc1nc(-c2ccco2)cc(C(F)(F)F)c1C#N (stereo not drawn) | 20µM* | u | u | u | -6.6%
CCOc1cccc(C(=O)Nc2ccc(N(CC)CC)cc2)c1 | 3.16µM* | 14.7%[11.4 µM] | -7.2%[11.4 µM] | -26.8%[11 µM] | -0.5%[11.4 µM]
CC(C)[C@@H]1OC(=O)C=CC=CC=CC=CC=CC[C@@H](O)[C@H](C)[C@@H](O)C[C@H](O)C[C@H](O)C[C@H](O)C[C@H](O)C[C@H](O)C[C@H](O)C=C[C@@H]1C | 16.0%[11.4 µM] | -3.6%[11.4 µM] | -6.9%[11.4 µM] | -5.9%[11 µM] | -10.9%[11.4 µM]
CCCCCCCCC/C=C/CC1CC(=O)OC1=O (stereo not drawn) | 11.2% | u | u | 0.2% | -11.3%
COc1ccc(NC(=O)N2CC3(CCN(C(=O)c4ccc(OC)cc4)CC3)C2)cc1 | -2.1% | 4.9% | 15.7% | -3.1% | 3.2%
CCc1nc(C)cn1S(=O)(=O)c1ccc(Cl)c(Cl)c1Cl | -11.9% | u | 25.1µM* | 2.6% | 0.3%
O=C(CSc1nnc(-c2ccccc2)o1)N1CCN(c2ccccc2)CC1 | 10µM* | 16.6% | 25.9% | 1.0% | -6.5%
O=C(NC1CCCCC1)C(c1ccccc1)N(Cc1ccco1)C(=O)Cn1cnc2ccccc21 (stereo not drawn) | 1.6% | u | 20µM* | -15.6% | -3.1%
CN(C)c1ccc(-c2ccc3ncnc(-n4ccnc4)c3c2)cc1 | 3.16µM* | -4.1% | -19.8% | 0.4% | -5.0%
c1nc(NC2CCNCC2)c2cc(-c3ccoc3)ccc2n1 | -9.6% | u | u | -1.6% | -11.1%
CCCn1c(-c2ccc(F)cc2)nc2c(N3CCCN(Cc4ccccc4)CC3)nc(C)nc21 | 26.1% | u | u | -4.5% | -2.9%
Cc1cc(/C=N/n2cnnc2)c(C)n1-c1ccc(Cl)cc1Cl | -19.0%[11.4 µM] | u | 3.16µM* | -20.4%[11 µM] | -6.4%[11.4 µM]
Cc1c(Cl)cc(C(C)(C)C)c(O)c1Cc1c(C)c(Cl)cc(C(C)(C)C)c1O | -6.6%[11.4 µM] | 11.2%[11.4 µM] | 1.8%[11.4 µM] | -6.2%[11 µM] | -7.1%[11.4 µM]
c1ccc(-c2nn3c(-c4ccncc4)nnc3s2)nc1 | 12.6µM* | 27.9% | 7.0% | u | -14.0%
N#CCSc1ncnc2sc3c(c12)CCC3 | -8.8% | 28.1% | 9.6% | -4.7% | -10.4%
Cc1cc(N2CCCCC2)nc(SCc2ccc(C#N)cc2)n1 | 24.5% | u | 31.6µM* | 25.5% | -1.9%
O=C(NCc1ccco1)C(c1cccs1)N(Cc1ccccc1)C(=O)Cn1nnc2ccccc21 (stereo not drawn) | 14.3% | u | 10µM* | -4.5% | -0.9%
CCn1c(=O)[nH]c2cc(C(=O)N3CCN(c4ccccc4)CC3)ccc2c1=O | 1.7% | 2.0% | 4.7% | 1.1% | -5.4%

Source: PubChem BioAssay
